# From PubChem
# Shiga toxin inh – blocks Shiga toxin action in Vero cells; hit rate 9.2% among 290,000; Vero cells, Shiga toxin protein synthesis inhibition reporter; inhibition, % at 38.7 µM; in the data active means inhibition mostly above about 28%, no sharp cut-off; inactive means mostly below about 43%; further: 0% is about no effect
# Pf growth 48h – inhibits P. falciparum growth in the first generation, 48 h. Potency, µM (doses to about 28.7 µM), without a hit: at the highest dose activity change, negative = inhibition, hits mostly inhibitors. AID 504832. P. falciparum luciferase growth in erythrocytes, 48 h. hit rate 5.9% among 310,000; further: potency means the concentration at half of the fitted maximal effect; on the % scale 0 is the no-effect control and ±100 the full control effect
#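 Erythrocytes infected with P. falciparum carrying an integrated firefly luciferase reporter (2% hematocrit, 0.1% parasitemia final) were exposed to compounds in RPMI 1640 with 0.5% Albumax at 37 C, 5% CO2. Growth inhibition was scored as reduced luminescence.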
# NS1 function inh – blocks influenza NS1 protein function; hit rate 0.4% among 270,000; Potency, µM (top dose mostly 46.1 µM), without a hit: at the highest dose activity, positive = more growth; calls by dose curve; further: potency means the concentration at half of the fitted maximal effect; actives are rising curves; nearly all actives have a fitted effect of over 50% in size
#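 Growth recovery, yeast-based: influenza A NS1 expressed in S. cerevisiae causes slow growth, and suppressors are detected by OD600. The parent strain without NS1 is used as positive control.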
# FBPA Giardia inh – Giardia lamblia aldolase inhibition. hit rate 0.71% among 290,000. A8B2U2. Potency, µM (top dose mostly 59.6 µM), inactives show at the top dose activity, negative = inhibition, hits mostly inhibitors. purified Giardia FBPA; further: potency means the concentration at half of the fitted maximal effect; on the % scale 0 is the no-effect control and ±100 the full control effect; nearly all actives have a fitted effect of over 55% in size
# Target sequence (A8B2U2 whole entry, looked up): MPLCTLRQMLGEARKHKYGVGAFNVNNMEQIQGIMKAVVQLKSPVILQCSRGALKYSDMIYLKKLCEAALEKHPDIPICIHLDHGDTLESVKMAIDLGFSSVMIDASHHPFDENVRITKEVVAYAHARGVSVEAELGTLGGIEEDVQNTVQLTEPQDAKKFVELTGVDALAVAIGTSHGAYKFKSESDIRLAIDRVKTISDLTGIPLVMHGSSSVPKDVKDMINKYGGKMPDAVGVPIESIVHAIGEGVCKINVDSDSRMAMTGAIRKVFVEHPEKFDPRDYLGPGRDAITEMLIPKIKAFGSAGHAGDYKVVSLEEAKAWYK
#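 40 nM FBPA preincubated 10 min at RT with compound (up to 57.5 uM final), then substrate plus GAPDH/TPI/NAD/arsenate coupling and diaphorase/resazurin added. Fluorescence read after 20 min at RT, 525/598 nm.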
# Pf growth 96h – P. falciparum growth inhibition at 96 hours. P. falciparum luciferase reporter growth, 96 h. Potency, µM (titrated, usually from 28.7 µM), for inactives: at the highest dose activity change, negative = inhibition, usual class: inhibitors. hit rate 6.9% among 320,000. AID 504834; further: potency means the concentration at half of the fitted maximal effect; on the % scale 0 is the no-effect control and ±100 the full control effect
#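 Two-generation exposure (96 h) targets delayed-death phenotype. Reporter parasites carrying integrated firefly luciferase, in red cells at 2% hematocrit and 0.05% parasitemia final, kept at 37 C, 5% CO2; luminescence loss indicates inhibition.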
# CHX counter – affects cycloheximide protein synthesis inhibition readout, counter-screen. cell reporter, cycloheximide protein synthesis inhibition counterscreen. max response, %. hit rate 12% among 300,000. AID 2314; in the data active means max response mostly above about 13%, no sharp cut-off; inactive means mostly below about 14%; further: read at 38.3 µM for the half of the compounds with a filed dose; 0% is about no effect
# Numbers without * were called inactive; i = inactive; ? = inconclusive; . = no result shown; ! = not confirmed by another sample. Rows were chosen to be rich in hits. Some 21% of all compounds tested hit in one or more screens of this group. Unless noted, the call rests on the fitted dose curve; in most records, active means well fitted curve in the direction sought with a large enough effect; inconclusive means small, poorly fitted or top-dose-only effect, or another doubt; inactive means no such curve, though single readings can be large; an effect the other way counts as inactive or inconclusive.
SMILES,Shiga toxin inh,Pf growth 48h,NS1 function inh,FBPA Giardia inh,Pf growth 96h,CHX counter
CCOC(=O)c1ccc(NC(=O)CCNS(=O)(=O)c2cccs2)cc1,-1.0,-1.9%,-15.5%,?,14.2%,2.1
Cc1cc(C)nc(N2CCN(c3ccc(F)cc3)CC2)n1,2.3,?,-4.5%,-10.5%,78.1%,1.8
O=C(O)c1cc(-c2ccc(-c3ccc(F)cc3)o2)nc2ccccc12,30.5*,159.6%,-9.4%,20µM*,119.7%,36.6
COCCOC(=O)c1sc2nc[nH]c(=O)c2c1C,-4.9,13.3%,.,-6.2%,11.5%,1.9
O=C1CN(/N=C/c2ccc([N+](=O)[O-])o2)C(=O)N1,-13.6,13.1µM*,-1.1%,?,4.15µM*,-2.9
COc1ccc(C2=NOC(C(=O)N3CCN(C(=O)c4ccco4)CC3)C2)cc1OC (configuration not stated),-7.0,-8.5%,6.6%,10.3%,8.4%,-5.1
CC(=O)C1=C(C)NC(SCC(N)=O)=C(C#N)C1c1ccco1 (configuration not stated),28.7,3.8%,.,-5.1%,21.1%,31.2
O=[N+]([O-])c1nn(-c2ccc3c(c2)OCCO3)n(O)c1=NCc1ccc(F)cc1,91.8*,119.7%,-14.2%,-2.0%,-10.8%,102.6*
Cc1ccccc1CS(=O)(=O)c1nnc([C@H](CC(C)C)NC(=O)OC(C)(C)C)o1,29.7,50.9%,-180.2%,5.1%,4.4%,20.7
COc1ccc(-c2csc(N3C(=O)CNC3=S)n2)cc1,140.2*,166.0%,21.1%,-9.4%,?,92.9*
CCOC(=O)c1c(C)c(C)n2c1NC(=O)C2,.,.,27.4%,.,.,.
CCc1ccccc1NC(=O)c1ccoc1C,-0.4,8.4%,-30.1%,2.2%,19.9%,-3.5
O=C1CCCc2c1cc(-c1ccccc1)n2-c1ccccc1,-10.1,7.7%,-2.3%,6.5%,0.9%,2.0
c1ccc2c(CNC3CCCCC3)c[nH]c2c1,-10.3,.,-8.0%,-3.4%,13.1µM*,-4.1
O=C(Nc1ccc(CN2CCS(=O)(=O)CC2)cc1)c1ccc(Cl)cc1,37.8,-6.8%,5.5%,-2.3%,-6.7%,15.6*
COc1ccccc1Cn1c(SCC(=O)C(C)(C)C)nc2cc(C(=O)N3CCC4(CC3)OCCO4)ccc2c1=O,-1.4,5.86µM*,.,-2.9%,?,6.1
COc1cccc(-c2nccc(NC3CCNCC3)n2)c1,.,.,.,-10.1%,.,.
COc1cccc(OCc2cc(C(=O)N(C)CCC3CCCCO3)no2)c1 (configuration not stated),152.0*,6.7%,-20.0%,.,?,75.4*
CC1CCN(C(=O)c2cc(-c3ccccc3O)on2)CC1,85.4*,.,-109.8%,-3.4%,0.7%,39.0*
NC(=O)CC[C@@H]1NC(=O)[C@H](Cc2ccccc2)NC(=O)[C@H](Cc2ccc(O)cc2)NC(=O)[C@@H](N)CSSC[C@@H](C(=O)N2CCC[C@H]2C(=O)N[C@@H](CCCN=C(N)N)C(=O)NCC(N)=O)NC(=O)[C@H](CC(N)=O)NC1=O,-5.2,?,2.8%,0.5%,12µM*!,3.7
CCc1ccccc1NC(=O)CCc1nc(-c2cccs2)no1,48.3*,11.6%,.,5.3%,?,20.3
CC(C)(C)C(=O)Nc1ccc(C(=O)OC2CCCCC2)cc1,102.4*,127.7%,-9.6%,-2.1%,.,49.9*
CCOC(=O)/C(C#N)=C\N(C)C,-9.3,7.7%,6.1%,-2.7%,9.9%,-3.9
O=C(Nc1ccc2[nH]c(=S)sc2c1)c1ccccc1,0.0,98.9%,-5.4%,12.2%,90.6%,1.0
COc1ccc(NC(=O)CS(=O)CC(=O)NCc2cccc(C(F)(F)F)c2)cc1 (configuration not stated),5.4,-5.9%,5.3%,-0.2%,-56.0%,-0.8
SMILES,Shiga toxin inh,Pf growth 48h,NS1 function inh,FBPA Giardia inh,Pf growth 96h,CHX counter
Cc1onc(-c2ccccc2)c1C(=O)N1CCC(C)CC1,-2.9,-4.0%,-3.2%,5.7%,i,-1.9
COc1cc(NC(=O)c2cccc([N+](=O)[O-])c2)ccc1NC(=O)c1ccco1,19.2,?,.,-8.3%,43.7%,23.3
Cc1cccc(C(=O)NNC(=O)c2ccc(Br)cc2)c1,19.1,26.8%,-4.5%,4.9%,8.6%,2.2
COC(=O)C1=C(c2ccc(-c3ccccc3)c(F)c2)C[C@@H]2CC[C@H]1N2C(=O)NCCc1ccccc1,.,6.57µM*,.,.,?,.
COC(=O)C1=C(c2ccccc2OCc2ccccc2)C[C@@H]2CC[C@H]1N2C(=O)NCc1ccc(Cl)cc1,.,9.28µM*,.,.,?,.
CCN(CC)S(=O)(=O)c1ccc(N2CCOCC2)c(NC(=O)c2ccc(NC(C)=O)cc2)c1,-8.0,?,-13.7%,0.6%,?,0.8
OCCC1CN(Cc2cc(F)ccc2F)CCN1CCCc1ccccc1 (configuration not stated),8.6,?,-3.7%,11.0%,13.1µM*,-0.6
Cn1cc(Cl)c(C(=O)Nc2nc3ccc(Cl)cc3s2)n1,70.6*,105.9%,-20.6%,5.5%,69.2%,57.1*
C=CCn1c(SCC(=O)Nc2ccc(N3CCOCC3)cc2)nnc1-c1ccco1,4.1,-29.9%,-3.7%,-11.5%,20.0%,1.6
O=C(c1cc(-c2ccccc2)nc2ccccc12)N1CCCC1,1.4,-15.7%,5.0%,16.3%,10.3%,-6.2
COc1cc(/C=C2/CCC/C(=C\c3cc(O)c(OC)c(Cl)c3)C2=O)cc(Cl)c1O,-20.5,?,-3.6%,-13.4%,0.131µM*,-0.5
Cc1ccc(NC(=O)N2CCCC(C(=O)O)C2)cc1 (configuration not stated),16.6,87.1%,-1.6%,-0.4%,26.2%,11.6
COC(=O)c1c(NC(=O)CC2SC(N)=NC2=O)sc2c1CCC(C(C)(C)C)C2 (configuration not stated),16.5,-5.7%,?,-0.6%,?,4.2
CC(C)Cc1nnc(NC(=O)Nc2ccccc2)s1,57.5*,74.3%,-6.6%,-1.1%,-12.0%,46.3*
NC(=O)CC(NC(=O)c1cccc(Br)c1)c1ccc(NC2CCCCCCC2)c([N+](=O)[O-])c1 (configuration not stated),-4.7,-22.2%,23.1%,9.1%,?,-0.6
COc1ccc(CN2CCC(N3CCC(C(=O)N4CCOCC4)CC3)CC2)c(F)c1,11.9,10.9%,4.8%,0.4%,10.4µM*,-0.9
CC(C)C[C@H](N)c1nnc(S(=O)(=O)Cc2cccc(F)c2)o1,28.8,-3.8%,-177.4%,-0.1%,.,31.9*
COc1ccc(C(=O)CCC(=O)N2CCN(c3ccccc3)CC2)cc1,-0.3,-8.3%,3.1%,0.1%,22.8%,-1.2
O=C(/C=C/NNC(=O)c1ccc(Br)cc1)c1ccccc1,83.9*,.,-22.3%,-18.2%,?,32.4*
CCc1ccc(N(C(=O)c2snc(C(N)=O)c2N)C(C(=O)NCC2CCCO2)c2cccs2)cc1 (configuration not stated),56.9,?,.,-7.3%,10.1%,36.6*
O=C(COC(=O)c1ccc(F)cc1Cl)NC(=O)NC1CCCC1,.,-18.7%,.,.,-12.4%,.
Cc1ncsc1CCOC(=O)c1ccc([N+](=O)[O-])cc1,40.9*,23.4%,-10.9%,-24.8%,8.9%,24.6*
